# Data: PubChem BioAssay (NCATS)
# Values joined by “and” are separate entries in the source; they are usually repeats but may differ in a detail not shown here. Identical values can stand only once. Results filed as inconclusive are left out. Values without a mark were called inactive. Active and inactive are the calls of the source. Calls come from the whole dose curve; as a rule, active = well fitted inhibition curve with a large enough effect; inconclusive = small, poorly fitted or top-dose-only effect; inactive = flat fitted curve, though single readings scatter.
# Assays:
# CRL-7250 = normal cell line; assay: Cytotoxic Profiling of Annotated Libraries Using Quantitative High-Throughput Screening (AID 1296008); details: Five cell lines viability, CellTiter-Glo ATP luminescence, 48-72 h; max response: stronger effect = lower value; for max response: % is set by controls: 0 for no effect and ±100 for the full control effect
# Summary of the method: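 Cytotoxicity was measured as CellTiter-Glo ATP luminescence, read after 10 min at room temperature. Compound treatment of the cells lasted 48 or 72 hr at 37 degrees Celsius in a qHTS format.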
# PAD = assay: qHTS profiling for inhibitors of Plasmodium falciparum proliferation (AID 504749); details: P. falciparum in erythrocytes, SYBR Green DNA, 72 h; series mostly up to 28.7 µM
# Summary of the method: (§1)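 In a 72 h erythrocytic culture (37 C, humidified, 5% CO2) at 2.5% hematocrit and 0.3% starting parasitemia, compounds were tested; SYBR Green I in detergent lysis buffer stained parasite DNA overnight.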
# PC26 = assay: as above; details: P. falciparum in erythrocytes, SYBR Green DNA, 72 h; series mostly up to 28.7 µM
# Summary of the method: as §1
# PC49 = assay: as above; details: P. falciparum in erythrocytes, SYBR Green DNA, 72 h; series mostly up to 28.7 µM
# Summary of the method: as §1
# SC27B = assay: as above; details: P. falciparum in erythrocytes, SYBR Green DNA, 72 h; series mostly up to 28.7 µM
# Summary of the method: as §1
# TAB109 = assay: as above; details: P. falciparum in erythrocytes, SYBR Green DNA, 72 h; series mostly up to 28.7 µM
# Summary of the method: as §1
# TAB113 = assay: as above; details: P. falciparum in erythrocytes, SYBR Green DNA, 72 h; series mostly up to 28.7 µM
# Summary of the method: as §1
# TAB165 = assay: as above; details: P. falciparum in erythrocytes, SYBR Green DNA, 72 h; series mostly up to 28.7 µM
# Summary of the method: as §1
# W2 = assay: as above; details: P. falciparum in erythrocytes, SYBR Green DNA, 72 h; series mostly up to 28.7 µM
# Summary of the method: as §1
# PC15 = assay: as above; details: P. falciparum in erythrocytes, SYBR Green DNA, 72 h; series mostly up to 28.7 µM
# Summary of the method: as §1
# Note: nearly all actives have a fitted effect of over 60% in size.
# Potency is the fitted concentration of half-maximal effect.
smiles,measurement,setting,value
O=C(Nc1cn[nH]c1-c1nc2ccc(CN3CCOCC3)cc2[nH]1)NC1CC1,Potency,CRL-7250,1.3 µM (active)
C1Cc2[nH]nc(-c3nn[nH]n3)c2C1,max response,CRL-7250,-5.71% and 4.92%
O=C(NC1CCNCC1)c1[nH]ncc1NC(=O)c1c(Cl)cccc1Cl,Potency,CRL-7250,0.332 µM (active)
CC1COC2(CCN(c3nc(=O)c4cc(C(F)(F)F)cc([N+](=O)[O-])c4s3)CC2)O1 (stereo not given),outcome,CRL-7250,inactive
Cn1c2ccccc2c2c3c(c4c5ccccc5n(CCC#N)c4c21)CNC3=O,Potency,CRL-7250,14.6 µM (active)
CC(C)[C@H](C(=O)Nc1ccc(C(=O)NO)cc1)c1ccccc1,Potency,CRL-7250,4.18 µM (active)
Cc1cc(Nc2ncnc3ccc(-c4ccc(CNCCS(C)(=O)=O)o4)cc23)ccc1Oc1ccn2ncnc2c1,Potency,CRL-7250,3.32 µM (active) and 23.1 µM (active)
CCC(=C(c1ccccc1)c1ccc(OCCN(C)C)cc1)c1ccccc1,max response,CRL-7250,3.45%
Nc1nc(-c2nn(Cc3ccccc3F)c3ncccc23)nc(N)c1N1CCOCC1,max response,CRL-7250,-1.46%
O=C(Nc1cc(C(F)(F)F)cc(C(F)(F)F)c1)c1cc(Cl)ccc1O,Potency,CRL-7250,3.72 µM (active) and 3.26 µM (active)
COc1ccc(CC2SC(=O)NC2=O)cc1C(=O)NCc1ccc(C(F)(F)F)cc1 (stereo not given),Potency,CRL-7250,11.8 µM (active)
CC(NCc1ccc2c(c1)nc(NC(=O)c1ccc(-c3cn[nH]c3)s1)n2CC(C)(C)O)C(C)(C)C (stereo not given),Potency,CRL-7250,0.296 µM (active)
Cc1cnc(Nc2ccc(F)cc2Cl)nc1-c1c[nH]c(C(=O)N[C@H](CO)c2cccc(Cl)c2)c1,Potency,CRL-7250,18.7 µM (active) and 20.6 µM (active)
O=C(O)Cn1nnc(-c2cc(N3CCC(Oc4cc(F)ccc4Br)CC3)no2)n1,max response,CRL-7250,1.84% and -2.26%
Cn1cc(-c2[nH]c3cc(NC(=O)[C@H](N)C4CCCCC4)cc4c3c2C=NNC4=O)cn1,Potency,CRL-7250,1.87 µM (active) and 2.59 µM (active)
CCN(CC)CCCCNc1ncc2cc(-c3cc(OC)cc(OC)c3)c(NC(=O)NC(C)(C)C)nc2n1,Potency,CRL-7250,0.264 µM (active)
CC(C)(O)c1cc2nc(-c3cnc(N)nc3)nc(N3CCOCC3)c2s1,Potency,CRL-7250,148 nM (active) and 731 nM (active)
NC(=O)c1c(OCc2c(F)cc(Br)cc2F)nsc1NC(=O)NCCCCN1CCCC1,Potency,CRL-7250,4.69 µM (active) and 8.2 µM (active)
Nc1cccc(-c2cc3c(Oc4cccc(O)c4)ncnc3[nH]2)c1,Potency,CRL-7250,14.8 µM (active)
Nc1ccc(C(=O)c2cc3c(ccc4ccccc43)[nH]2)cc1,max response,CRL-7250,-31%
CCCNC(=O)Nc1ccc(Oc2ncnc3cc(OC)c(OC)cc23)cc1Cl,max response,CRL-7250,-26.7% and 2.06%
CC(C)=CCCC(C)=CCCC(C)=CCSc1ccccc1C(=O)O,Potency,CRL-7250,0.148 µM (active)
O=C(NCCS(=O)(=O)c1ccc(C(F)(F)F)cn1)c1ccc(Cl)cc1,max response,CRL-7250,2.65%
COc1ccc(-n2nc(C(N)=O)c3c2C(=O)N(c2ccc(N4CCCCC4=O)cc2)CC3)cc1,max response,CRL-7250,-14% and -8.05%
Cc1cccc(C=NNc2cc(N3CCOCC3)nc(OCCc3ccccn3)n2)c1,max response,CRL-7250,-4.72%
COCCOc1ccc2c(c1)ncn2-c1ccc2cccc(N3CCC(N)CC3)c2n1,Potency,CRL-7250,4.69 µM (active) and 8.2 µM (active)
Cn1cc(-c2ccncc2)c(-c2ccc(OCc3ccc4ccccc4n3)cc2)n1,Potency,CRL-7250,2.64 µM (active)
N#Cc1c(O)c2c(-c3ccc(-c4ccccc4O)cc3)csc2[nH]c1=O,max response,CRL-7250,-0.58% and 1.34%
CCCCCCCCCC(=O)N[C@@H](Cc1c[nH]c2ccccc12)C(=O)N[C@H](CC(N)=O)C(=O)N[C@@H](CC(=O)O)C(=O)N[C@@H]1C(=O)NCC(=O)N[C@@H](CCCN)C(=O)N[C@@H](CC(=O)O)C(=O)N[C@H](C)C(=O)N[C@@H](CC(=O)O)C(=O)NCC(=O)N[C@H](CO)C(=O)N[C@@H]([C@@H](C)CC(=O)O)C(=O)N[C@@H](CC(=O)c2ccccc2N)C(=O)O[C@@H]1C,outcome,CRL-7250,inactive
COc1cc2c(NC3CCN(C(C)C)CC3)nc(C3CCCCC3)nc2cc1OCCCN1CCCC1,Potency,CRL-7250,8.33 µM (active) and 4.11 µM (active)
CC(C)(C)c1cnc(CSc2cnc(NC(=O)C3CCNCC3)s2)o1,Potency,CRL-7250,0.132 µM (active)
CN(C)CC=CC(=O)Nc1cc2c(Nc3ccc(F)c(Cl)c3)ncnc2cc1O[C@H]1CCOC1,Potency,CRL-7250,3.32 µM (active)
COc1cc2nccc(Oc3ccc(NC(=O)C4(C(=O)Nc5ccc(F)cc5)CC4)cc3)c2cc1OC,Potency,CRL-7250,1.48 µM (active) and 13 µM (active)
Nc1ccn([C@@H]2O[C@H](CO)[C@H](O)C2(F)F)c(=O)n1,Potency,PAD,708 nM (active)
same,Potency,PC26,4780 nM (active)
same,Potency,PC49,708 nM (active)
same,Potency,SC27B,3980 nM (active)
same,Potency,TAB109,5010 nM (active)
same,Potency,TAB113,3980 nM (active)
same,Potency,TAB165,3980 nM (active)
same,Potency,W2,190 nM (active)
CC[C@H]1CN2CCc3cc(OC)c(OC)cc3[C@H]2C[C@@H]1C[C@@H]1NCCc2cc(OC)c(OC)cc21,Potency,PAD,355 nM (active)
same,Potency,PC15,282 nM (active)
same,Potency,PC26,601 nM (active)
same,Potency,PC49,141 nM (active)
same,Potency,SC27B,398 nM (active)
same,Potency,TAB109,251 nM (active)
same,Potency,TAB113,316 nM (active)
same,Potency,TAB165,316 nM (active)
same,Potency,W2,151 nM (active)
O=C1CCC[C@@H]2[C@H]3CCC[N+]4([O-])CCC[C@@H](CN12)[C@@H]34 (stereo not given in full),max response,CRL-7250,2.61%
same,outcome,CRL-7250,inactive
Nc1ccn([C@@H]2CS[C@H](CO)O2)c(=O)n1,Potency,PAD,inactive
same,Potency,PC15,inactive
same,Potency,PC26,inactive
same,Potency,PC49,inactive
same,Potency,SC27B,inactive
same,Potency,TAB109,inactive
same,Potency,TAB113,inactive
same,Potency,TAB165,inactive
same,Potency,W2,inactive
CS(=O)(=O)c1ccc(-c2cnc(N)c(C(=O)Nc3ccccc3)n2)cc1,max response,CRL-7250,-11%
same,outcome,CRL-7250,inactive
COc1c(N2C[C@@H]3CCCN[C@H]3C2)c(F)cc2c(=O)c(C(=O)O)cn(C3CC3)c12,Potency,PAD,inactive
same,Potency,PC15,inactive
same,Potency,PC26,inactive
same,Potency,PC49,inactive
same,Potency,SC27B,inactive
same,Potency,TAB113,inactive
same,Potency,TAB165,inactive
same,Potency,W2,inactive
Nc1ccc(S(=O)(=O)Nc2ncccn2)cc1,Potency,PAD,inactive
same,Potency,PC15,inactive
same,Potency,PC26,inactive
same,Potency,PC49,inactive
same,Potency,SC27B,inactive
same,Potency,TAB109,inactive
same,Potency,TAB113,inactive
same,Potency,TAB165,inactive
same,Potency,W2,inactive
